Hits are enriched below; roughly 2.8% of the tested compounds scored in any of these assays.
CBFb-RUNX1 inh – CBF-beta/RUNX1 interaction disruption; Q01196+Q13951; AlphaScreen CBFb-His/RUNX1-biotin binding, biochemical; Potency, µM (highest dose often 59.8 µM), for inactives: at the top dose activity, negative = inhibition, most hits filed as inhibitors; 230,000 tested, under 10 active; also: % of control where 0% means no effect
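Compounds were screened at multiple concentrations against a preformed CBF-beta(His)/RUNX1(biotin) complex (30 nM of each) for 15 min at room temperature, followed by 90 min with nickel and streptavidin beads and AlphaScreen reading.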
PTHR1 agonist – agonists of human PTHR1 parathyroid hormone receptor | Q03431 | HEK293 GP2 PTHR1 cells, GloSensor cAMP luminescence, 1 h | Potency, µM (series often up to 115 µM), for inactives: top-dose activation, actives largely listed as activators | hit rate 0.075% among 410,000; also: potency is read from the fitted curve at half-maximal effect; nearly all actives have a fitted effect of over 55% in size
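HEK-293-derived GP2 cells expressing PTHR1 and a GloSensor cAMP reporter, 3,000/well, plated overnight, given luciferin plus IBMX (each 0.5 mM as added) for 1 h at 37 °C, then compound for 1 h at 37 °C. Luminescence was read after 15 min at room temperature.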
MBNL1 CUG block – MBNL1-poly(CUG) RNA binding inhibition. Potency, µM (top dose mostly 57.5 µM), for the others: at the top dose activity change, negative = inhibition, most hits filed as inhibitors. hit rate 0.036% among 280,000. AID 2675. TR-FRET MBNL1-His/biotin-(CUG)12 binding, 665/545 ratio. Q9NR56; active = well fitted inhibition curve with a large enough effect in the signal ratio, with a control signal flat, not every such curve was filed as active; inconclusive = small, poorly fitted or top-dose-only effect, or effect the other way, or a change in a side signal; inactive = no such curve, though single readings can be large or run the other way; the % refers to the signal ratio; also: potency is read from the fitted curve at half-maximal effect; % is scaled to controls: 0 for no effect and ±100 for the full control effect
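Ratiometric TR-FRET (665 over 545 nm, excitation 340 nm) tracks disruption of MBNL1-His/biotin-(CUG)12 complex after 60 min at room temperature, with compounds at 92 nM to 58 uM final.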
Integrin act MD – activators of alpha7 integrin expression for muscular dystrophy. alpha7betagal myoblasts, beta-gal FDG fluorescence, 48 h. Potency, µM (series often up to 38.3 µM), for inactives: at the highest dose activation, hits mostly activators. hit rate 0.064% among 350,000;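 also: potency is read from the fitted curve at half-maximal effect; 100% = response of the positive control SU9516; nearly all actives have a fitted effect of over 60% in size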
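alpha7betagal+/- myoblasts (passage 13, 250/well) treated 48 h at 37C with compounds at 1:260 dilution of DMSO stock. Lysed, then beta-galactosidase activity read as FDG fluorescence (ex 480/em 540) after 30 min, with pre-read for autofluorescence.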
DRD3 agonist – D3 dopamine receptor (human) agonism; P35462; D3R DiscoveRx beta-arrestin cells, luminescence, 90 min; max activation, %; hit rate 0.58% among 410,000; in the data active = max activation above about 30%; also: 0% is about no effect
Target sequence (P35462 whole entry, looked up): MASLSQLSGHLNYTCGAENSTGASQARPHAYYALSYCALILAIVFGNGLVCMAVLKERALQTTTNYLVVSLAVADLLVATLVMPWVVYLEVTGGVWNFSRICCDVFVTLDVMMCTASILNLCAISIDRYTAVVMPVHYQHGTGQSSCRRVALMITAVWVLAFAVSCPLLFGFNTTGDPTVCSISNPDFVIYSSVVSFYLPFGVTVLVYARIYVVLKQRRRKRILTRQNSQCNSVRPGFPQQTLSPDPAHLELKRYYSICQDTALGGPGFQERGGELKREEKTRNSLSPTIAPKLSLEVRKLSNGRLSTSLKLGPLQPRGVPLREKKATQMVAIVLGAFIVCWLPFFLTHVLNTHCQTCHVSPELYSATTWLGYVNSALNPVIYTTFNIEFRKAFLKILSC
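Cells at 1500/well, incubated overnight, then treated with pinned compounds (dopamine as control) for 90 min at 37 degrees C. DiscoveRx reagent added for 30 - 60 minutes at room temperature; luminescence read.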
D3 antag – blocks the human D3 dopamine receptor; P35462; D3R cells, DiscoveRx beta-arrestin luminescence, antagonist mode; active compounds read low; max response, negative = inhibition, %; hit rate 2.5% among 360,000; in the data active = max response below about -50%; inconclusive = no clear call, values can overlap the other calls; also: % is scaled to controls: 0 for no effect and ±100 for the full control effect
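Cells plated overnight at 1500 cells/well, then exposed to library compounds with dopamine controls for 90 minutes at 37 degrees C. DiscoveRx reagent added for 30–60 minutes at room temperature; luminescence read, quantitative HTS format.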
An asterisk follows results filed as active; i = inactive; ? = inconclusive; nt = no result given; [ ] = dose if it differs, or a comment. Unless noted, calls follow the shape of the dose curve; as a rule, active = well fitted curve in the direction sought with a large enough effect; inconclusive = small, poorly fitted or top-dose-only effect, or another doubt; inactive = no such curve, though single readings can be large; an effect the other way counts as inactive or inconclusive.

SMILES	CBFb-RUNX1 inh	PTHR1 agonist	MBNL1 CUG block	Integrin act MD	DRD3 agonist	D3 antag
CCN(CC)S(=O)(=O)c1ccc(NC(=O)CC(NC(C)=O)c2ccccc2)cc1 (stereo not drawn)	4%	-22%	-4%	6%	2	-78*
Cn1c(=O)c2c(-c3ccccc3)n(-c3cc([N+](=O)[O-])ccc3O)cc2n(C)c1=O	nt	-27%	nt	-9%	-7	-51*
O=C1C=CC(=O)c2c(O)c(N3CCN(CCO)CC3)c(Cl)c(O)c21	nt	-52%	nt	-55%	-25	-121*
Cc1ccc(-n2nc(C(=O)N(C)Cc3ccccc3)c3c4ccccc4n(C)c3c2=O)cc1	nt	i	nt	nt	7	nt
CCNC(=S)NNC(=O)c1cccn(Cc2ccc(Cl)cc2Cl)c1=O	-17%	-10%[57.5 µM]	-11%	-11%	-5	-59*
COc1ccc(C(=O)N(Cc2ccc(C(C)C)cc2)C2CCS(=O)(=O)C2)cc1 (stereo not drawn)	nt	-50%	nt	nt	-2	nt
COc1ccc(NS(=O)(=O)c2cccc(C(=O)NCC(c3ccc(OC)cc3)N3CCCCC3)c2)cc1 (stereo not drawn)	nt	-5%	nt	-23%	-14	-57*
O=c1c2c3c(sc2n(Cc2cc(=O)n4ccccc4n2)c(=O)n1-c1ccc(Cl)cc1)CCC3	nt	-16%	nt	nt	0	nt
COc1ccc(N2CCN(CCCNC(=O)c3c(C)nn(-c4ccc(F)cc4)c3-n3cccc3)CC2)cc1	nt	-35%	nt	nt	-1	nt
O=C(O[C@@H]1OC2COC(=O)c3cc(O)c(O)c(O)c3-c3c(cc(O)c(O)c3O)C(=O)O[C@@H]([C@H]1O)[C@@H]2O)c1cc(O)c(O)c(O)c1	nt	-35%	-8%	-35%	32*	17
CCCOc1ccc(F)cc1-c1cc(C(=O)Nc2ccccc2)[nH]n1	nt	-23%	nt	nt	-18	9
O=C(CSc1ccc2nnc(-c3ccncc3)n2n1)Nc1ccc2c(c1)OCCO2	-2%	21%	-14%	-10%	-4	-59*
O=C(CSc1nnc(-c2ccco2)o1)NC(=O)Cc1ccccc1	1%	i	1%	-9%	-6	-15
CC1CS(=O)(=O)CCN1/N=C/c1ccc([N+](=O)[O-])o1 (stereo not drawn)	nt	nt	nt	nt	6	nt
Cc1cccc(C)c1NC(=O)CN(C)C(=O)c1ccc(-n2cncn2)c([N+](=O)[O-])c1	nt	i	nt	6%	1	-68*
CCOc1cccc(C(=O)Nc2c(C(=O)c3ccc(OC)cc3)oc3ccccc23)c1	nt	-15%	nt	nt	33*	nt
O=C(Cn1c(SCC(=O)N2CCc3ccccc32)nc2ccccc21)NC1CCCC1	-2%	?	-14%	0%	-21	-76*
C/C(=N\NC(N)=O)c1cc(Cl)cc(Cl)c1O	-2%	i	3%	-1%	-26	-82*
COc1ccccc1-c1cc(C(F)(F)F)nc(S(=O)(=O)CCCC(=O)NC(C)C)n1	2%	-33%	-4%	-58%	0	-67*
O=c1c2ccccc2[nH]c(=S)n1CCN1CCCCC1	nt	-28%	-1%	-28%	-13	-14
COc1ccccc1/C=C/C=N/n1c(COc2ccccc2)n[nH]c1=S	-8%	-2%[57.5 µM]	-3%	-9%	-6	-86*
CC(NC(=O)C(=O)NCCN1CCN(C(=O)c2ccc([N+](=O)[O-])cc2)CC1)c1ccccc1 (stereo not drawn)	nt	i	?	13%	15	-2
O=c1cc(CN2CCCCCC2)nc2sccn12	2%	0%	-5%	14%	-6	-5
CN(C)C(CNC(=O)c1cc(S(=O)(=O)N(C)c2ccc(F)cc2)ccc1Cl)c1cccs1 (stereo not drawn)	nt	-31%	nt	-10%	2	8
COCCCNC(=S)NC1CC2CCC(C1)N2Cc1ccccc1 (stereo not drawn)	2%	?	-11%	34%	-19	-60*
SMILES	CBFb-RUNX1 inh	PTHR1 agonist	MBNL1 CUG block	Integrin act MD	DRD3 agonist	D3 antag
Cc1onc(-c2ccccc2)c1C(=O)NCCc1ccncc1	nt	?	-3%	3%	-11	-11
COC(=O)c1sccc1NC(=O)NC1CCCCC1	0%	-15%	3%	5%	7	-51*
CCOC(=O)[C@@H]1[C@H]2COc3ccc(Br)cc3[C@@H]2N2C(=O)N(c3ccc(C(F)(F)F)cc3)C(=O)[C@]12C	nt	-18%	-7%	12%	16	-16
COc1ccc(O)c(C(=O)C2c3ccccc3C(=O)N2c2ccc(C)cc2)c1 (stereo not drawn)	5%	i	15%	10%	12	3
O=C(COc1ccc2ccc(=O)oc2c1)N1CC[C@@]2(O)CCCC[C@H]2C1	nt	-5%	19%	0%	-5	4
O=C1C2CCCCN2C(=O)N1CCCCN1CCN(c2ccc(F)cc2)CC1 (stereo not drawn)	nt	23%	2%	48%	-12	-92*
CCOc1ccc(NC(C)c2cc(Cl)ccc2O)cc1 (stereo not drawn)	-16%	-5%[57.5 µM]	3%	-17%	-8	-52*
CCc1cc(=O)oc2cc(OC(C)=O)cc(OC(C)=O)c12	-1%	-18%[57.5 µM]	51%	19%	2	-58*
COC(=O)CN(n1cnnc1)S(=O)(=O)c1ccc(C)cc1	3%	i	-6%	2%	0	-54*
COc1ccc(-c2csc(N3CCN(c4cc(C)nc5ccccc45)CC3)n2)cc1OC	-24%	-10%	8%	-24%	32*	76
CCOC(=O)c1c(C)oc2c1c(C=NCc1ccccn1)c(O)c1ccccc12	-27%	-56%	?	37%	0	-105*
Cc1sc2c(c1C)C(O)=C(C(=O)Nc1ccccc1)S(=O)(=O)N2C	?	11%	nt	-10%	11	-6
COC(=O)c1ccc(CN2CCC(CO)(CCOc3ccccc3)CC2)cc1	nt	-20%	-1%	15%	-16	?
NNC(=O)CNC(=O)Nc1n[nH]c(=S)s1	nt	i	nt	nt	3	-7

Compound activity deposited in PubChem by National Center for Advancing Translational Sciences (NCATS).
